Assay results taken from PubChem BioAssay AID1159580 (chemical genetic matrix, 2015).
Where “and” joins values, the source holds several entries; their conditions need not be identical. Identical values can stand only once. The campaign covered roughly 5,500 compounds. About 2,000 (36%) were called active. Another 18% or so got no clear call; they are omitted. No stated cut-off is given here; in the data, active means normalized growth mostly below about 0.91 (no sharp cut-off); inconclusive means no clear call, values can overlap the other calls; inactive means mostly above about 0.92. Some of the results follow.

Assay: chemical genetic growth profiling, strain panel (AID 1159580);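 further: tested at 20 µM; growth read once vehicle control cultures reached saturation at 30 °C; 1 = growth at the plate median or of vehicle wells; lower values mean less growth of the strain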
Details: growth OD

Measured: normalized growth

O=C(/C=C/c1ccc(O)cc1)c1ccc(O)cc1O
active: S. cerevisiae deletion strains, locus YKR001C, strain vps1, active compounds read low 0.887 | S. cerevisiae deletion strains, locus YLR371W, strain rom2, active compounds read low 0.9
inactive: S. cerevisiae deletion strains, locus YJR075W, strain HOC1, active compounds read low 0.985 and 0.976 | S. cerevisiae deletion strains, locus YKL009W, strain mrt4, active compounds read low 0.947 | S. cerevisiae deletion strains, locus YKL068W, active compounds read low 0.95 | S. cerevisiae deletion strains, locus YKL085W, strain MDH1 (second series), active compounds read low 0.965 | S. cerevisiae deletion strains, locus YKL085W, strain MDH1, active compounds read low 0.965 | S. cerevisiae deletion strains, locus YKL160W, strain elf1, active compounds read low 0.988 | S. cerevisiae deletion strains, locus YKL190W, strain CNB1, active compounds read low 0.993 | S. cerevisiae deletion strains, locus YKR026C, strain gcn3, active compounds read low 1.01 | S. cerevisiae deletion strains, locus YKR091W, strain srl3, active compounds read low 1.01 | S. cerevisiae deletion strains, locus YLL001W, strain dnm1, active compounds read low 1.01 | S. cerevisiae deletion strains, locus YLL026W, active compounds read low 1 | S. cerevisiae deletion strains, locus YLL041C, strain sdh2, active compounds read low 1.01 | S. cerevisiae deletion strains, locus YLR027C, strain aat2, active compounds read low 0.978 | S. cerevisiae deletion strains, locus YLR039C, strain RIC1, active compounds read low 0.942 | S. cerevisiae deletion strains, locus YLR058C, strain SHM2, active compounds read low 1.01 | S. cerevisiae deletion strains, locus YLR102C, strain apc9, active compounds read low 0.953 | S. cerevisiae deletion strains, locus YLR113W, strain HOG1, active compounds read low 0.927 | S. cerevisiae deletion strains, locus YLR221C, strain rsa3, active compounds read low 0.987 | S. cerevisiae deletion strains, locus YLR258W, strain gsy2, active compounds read low 1.01 | S. cerevisiae deletion strains, locus YLR262C, strain YPT6 (second series), active compounds read low 1.02 | S. cerevisiae deletion strains, locus YLR262C, strain YPT6, active compounds read low 1.02 | S. cerevisiae deletion strains, locus YLR268W, strain sec22, active compounds read low 0.957 | S. cerevisiae deletion strains, locus YLR320W, strain mms22, active compounds read low 1.01 | S. cerevisiae deletion strains, locus YLR330W, strain CHS5, active compounds read low 0.985 | S. cerevisiae deletion strains, locus YLR342W, strain FKS1 (second series), active compounds read low 0.981 | S. cerevisiae deletion strains, locus YLR342W, strain FKS1, active compounds read low 1 | S. cerevisiae deletion strains, locus YLR357W, strain rsc2, active compounds read low 0.997 | S. cerevisiae deletion strains, locus YLR370C, strain arc18, active compounds read low 1.02 | S. cerevisiae deletion strains, locus YLR384C, strain iki3, active compounds read low 1.01 | S. cerevisiae deletion strains, locus YLR418C, strain cdc73, active compounds read low 0.86 | S. cerevisiae deletion strains, locus YML016C, strain PPZ1, active compounds read low 0.986 | S. cerevisiae deletion strains, locus YML032C, strain rad52, active compounds read low 0.984 | S. cerevisiae deletion strains, locus YML120C, strain ndi1, active compounds read low 0.995 | S. cerevisiae deletion strains, locus YML124C, strain tub3, active compounds read low 0.964 | S. cerevisiae deletion strains, locus YMR058W, strain fet3, active compounds read low 1.02 | S. cerevisiae deletion strains, locus YMR078C, strain ctf18, active compounds read low 0.954 | S. cerevisiae deletion strains, locus YMR125W, strain sto1, active compounds read low 0.992 | S. cerevisiae deletion strains, locus YMR129W, active compounds read low 1.03 | S. cerevisiae deletion strains, locus YMR205C, strain PFK2, active compounds read low 0.967 | S. cerevisiae deletion strains, locus YMR223W, strain ubp8, active compounds read low 0.967 | S. cerevisiae deletion strains, locus YMR231W, strain pep5, active compounds read low 1.01 | S. cerevisiae deletion strains, locus YMR263W, strain SAP30, active compounds read low 0.989 | S. cerevisiae deletion strains, locus YMR307W, strain GAS1, active compounds read low 1.08 | S. cerevisiae deletion strains, locus YNL067W, strain RPL9B, active compounds read low 1.01 | S. cerevisiae deletion strains, locus YNL071W, strain lat1, active compounds read low 0.996 | S. cerevisiae deletion strains, locus YNL128W, strain TEP1, active compounds read low 0.964 | S. cerevisiae deletion strains, locus YNL153C, strain GIM3, active compounds read low 1.03 | S. cerevisiae deletion strains, locus YNL175C, strain NOP13, active compounds read low 0.979 | S. cerevisiae deletion strains, locus YNL183C, strain NPR1, active compounds read low 0.944 | S. cerevisiae deletion strains, locus YNL197C, strain WHI3, active compounds read low 0.992 | S. cerevisiae deletion strains, locus YNL209W, strain ssb2, active compounds read low 1 | S. cerevisiae deletion strains, locus YNL224C, strain SQS1, active compounds read low 0.976 | S. cerevisiae deletion strains, locus YNL233W, strain BNI4, active compounds read low 0.975 | S. cerevisiae deletion strains, locus YNL248C, strain rpa49, active compounds read low 1.04 | S. cerevisiae deletion strains, locus YNL250W, strain rad50, active compounds read low 0.961 | S. cerevisiae deletion strains, locus YNL271C, strain bni1, active compounds read low 0.965 | S. cerevisiae deletion strains, locus YNL298W, strain CLA4, active compounds read low 0.99 | S. cerevisiae deletion strains, locus YNL307C, strain MCK1, active compounds read low 0.968 | S. cerevisiae deletion strains, locus YNL322C, strain KRE1 (second series), active compounds read low 1 | S. cerevisiae deletion strains, locus YNR049C, strain mso1, active compounds read low 1.01 | S. cerevisiae deletion strains, locus YNR052C, strain pop2, active compounds read low 1.01 | S. cerevisiae deletion strains, locus YOL012C, strain htz1 1.77 | S. cerevisiae deletion strains, locus YOL147C, strain pex11, active compounds read low 0.969 | S. cerevisiae deletion strains, locus YOR001W, strain rrp6, active compounds read low 1.02 | S. cerevisiae deletion strains, locus YOR061W, strain CKA2, active compounds read low 0.988 | S. cerevisiae deletion strains, locus YOR069W, strain VPS5, active compounds read low 0.976 | S. cerevisiae deletion strains, locus YOR070C, strain gyp1, active compounds read low 1 | S. cerevisiae deletion strains, locus YOR080W, strain dia2, active compounds read low 1.01 | S. cerevisiae deletion strains, locus YOR083W, strain WHI5 (second series), active compounds read low 0.982 | S. cerevisiae deletion strains, locus YOR083W, strain WHI5, active compounds read low 0.974 | S. cerevisiae deletion strains, locus YOR106W, strain vam3, active compounds read low 0.988 | S. cerevisiae deletion strains, locus YOR136W, strain idh2, active compounds read low 0.974 | S. cerevisiae deletion strains, locus YOR144C, strain elg1, active compounds read low 0.99 | S. cerevisiae deletion strains, locus YOR184W, strain ser1, active compounds read low 0.93 | S. cerevisiae deletion strains, locus YOR231W, strain MKK1, active compounds read low 0.874 | S. cerevisiae deletion strains, locus YOR265W, strain rbl2, active compounds read low 1.02 | S. cerevisiae deletion strains, locus YOR270C, strain vph1, active compounds read low 1.04 | S. cerevisiae deletion strains, locus YOR290C, strain snf2, active compounds read low 0.976 | S. cerevisiae deletion strains, locus YOR316C, strain cot1, active compounds read low 0.962 | S. cerevisiae deletion strains, locus YPL051W, strain arl3, active compounds read low 0.975 | S. cerevisiae deletion strains, locus YPL055C, strain LGE1, active compounds read low 0.977 | S. cerevisiae deletion strains, locus YPL078C, strain atp4, active compounds read low 0.99 | S. cerevisiae deletion strains, locus YPL106C, strain sse1, active compounds read low 0.982 | S. cerevisiae deletion strains, locus YPL240C, strain hsp82, active compounds read low 1.01 | S. cerevisiae deletion strains, locus YPL256C, strain CLN2, active compounds read low 0.877 | S. cerevisiae deletion strains, locus YPR119W, strain clb2, active compounds read low 0.949 | S. cerevisiae deletion strains, locus YPR141C, strain kar3, active compounds read low 0.972 | S. cerevisiae deletion strains, locus YPR163C, strain tif3, active compounds read low 0.976 | S. cerevisiae deletion strains, locus YPR167C, strain met16, active compounds read low 0.966 | S. cerevisiae deletion strains, strain wtn01, active compounds read low 0.94 | S. cerevisiae strains, strain wild type, active compounds read low 0.991
